Laboratory results taken from PubChem BioAssay.
“And” between values parts separate entries of the source, which are not always exact repeats. Equal entries are not always repeated. Records with an inconclusive call do not appear. The source made the active and inactive calls.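 Rule for the calls, unless noted: active = normalized viability below 100% at a tested concentration; inactive = the rest.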

Key:
[1] = growth inhibition of DIPG glioma cells, dose response, cell-based, SU-DIPG-XVII, MIPE5.0, CellTiter-Glo, qHTS (AID 1347060; cut-off not given, nearly all actives have AC50 up to about 26 µM;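 for AC50: cells exposed to compound for 48 hours before viability readout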); conditions: SU-DIPG-XVII viability, CellTiter-Glo ATP luminescence
[2] = growth inhibition of DIPG glioma cells, dose response, cell-based, SU-DIPG-XIII, MIPE4.0, CellTiter-Glo, qHTS (AID 1347061; cut-off not given, nearly all actives have AC50 up to about 37 µM;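 note: cells exposed to compound for 48 hours before readout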); conditions: SU-DIPG-XIII viability, CellTiter-Glo ATP luminescence
[3] = growth inhibition of DIPG glioma cells, dose response, cell-based, JHH-DIPG-1, MIPE4.0, CellTiter-Glo, qHTS (AID 1347062; cut-off not given, nearly all actives have AC50 up to about 27 µM;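 for AC50: cells exposed to compound for two days before readout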); conditions: JHH-DIPG-1 viability, CellTiter-Glo ATP luminescence
[4] = growth inhibition of DIPG glioma cells, dose response, cell-based, SU-DIPG-IV, MIPE4.0, CellTiter-Glo, qHTS (AID 1347063; cut-off not given, nearly all actives have AC50 up to about 30 µM;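 note: compound exposure lasted 48 hours before the viability readout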); conditions: SU-DIPG-IV viability, CellTiter-Glo ATP luminescence
[5] = growth inhibition of DIPG glioma cells, dose response, cell-based, SU-DIPG-XIII, MIPE5.0, CellTiter-Glo, qHTS (AID 1347064; cut-off not given, nearly all actives have AC50 up to about 23 µM;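 for AC50: cells exposed to compound for 48 hours before the viability read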); conditions: SU-DIPG-XIII viability, CellTiter-Glo ATP luminescence
[6] = viability loss in pontine glioma line – cell-based, SU-DIPG-XXV, MIPE5.0, CellTiter-Glo, qHTS, dose response (AID 1347065; cut-off not given, nearly all actives have AC50 up to about 26 µM;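 note: cells exposed to compound for 48 hours before ATP readout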); conditions: CellTiter-Glo ATP luminescence
[7] = SU-DIPG-VI glioma cell viability, MIPE4.0 library, CellTiter-Glo luminescence, qHTS (AID 1347066; cut-off not given, nearly all actives have AC50 up to about 30 µM;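 note: cells exposed to compound for 48 hours before readout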); conditions: CellTiter-Glo ATP luminescence
[8] = SU-DIPG-XXV glioma cell viability, MIPE5.0 library, qHTS (AID 1347068; cut-off not given, nearly all actives have IC50 up to about 30 µM;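 for IC50: cells exposed to compound for 48 hours before viability readout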)
[9] = JHH-DIPG-1 glioma cell viability, MIPE5.0 library, CellTiter-Glo luminescence, qHTS (AID 1347067; cut-off not given, nearly all actives have AC50 up to about 26 µM;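 note: cells exposed to compound for 48 hours before readout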); conditions: JHH-DIPG-1 glioma viability, CellTiter-Glo ATP luminescence
[10] = sensitizers of A549 cells to miR-34 induction, primary screen, imaging, A549 dox-inducible miR-34, nuclei and caspase counts (AID 1347080;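 active = compounds whose cell count with miR-34 switched on is under 0.7 times the count with it off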); conditions: A549 miR-34 inducible, Hoechst nuclei count, 48 h
[11] = modifiers of HSF1 nuclear foci, imaging, Selleck Cancer Library (AID 1347162; in the data active = plate-normalised HSF1 focus index below about 0.46); conditions: human cells, at 10 µM; SSMD: measured here: HSF1 foci SSMD mean; cell count: measured here: cell number; plate-normalised HSF1 focus index: stronger effect = lower value
[12] = survival rescue of mitochondrial mutant cells in low glucose, primary screen, MELAS cybrids, Rieske KO mouse fibroblasts, CellTiter-Glo (AID 1508586;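 active = mean z-score across replicates of 1.96 or higher in either the MELAS or the Rieske mutant cell line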;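 note: z relative to plate mean and SD of compound and empty wells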)
[13] = ovarian cancer cell viability with rucaparib, profiling panel, oncology-focused library, rucaparib conditional (AID 1508598); conditions: patient-derived ovarian cancer cells, CellTiter-Glo viability, 144 h, stronger effect = lower value
[14] = stronger effect = lower value, cell number ratio, induced over uninduced
[15] = measured here: relative caspase fold change +Dox/-Dox
[16] = measured here: total cells with miR-34 induction, stronger effect = lower value
[17] = measured here: total cells without miR-34 induction
[18] = MELAS cybrid survival, CellTiter-Glo 48 h, stronger effect = higher value
[19] = Rieske KO mouse fibroblast survival, CellTiter-Glo 72 h
[20] = at 0.000305 µM, OCI-C5x cells, with rucaparib 10 µM, 100% = cells with rucaparib alone
[21] = at 0.000305 µM, OCI-C5x cells, without rucaparib
[22] = at 0.000305 µM, OCI-P5x cells, with rucaparib 20 µM, 100% = cells with rucaparib alone
[23] = at 0.000305 µM, OCI-P5x cells, without rucaparib
[24] = at 0.00122 µM, OCI-C5x cells, with rucaparib 10 µM, 100% = cells with rucaparib alone
[25] = at 0.00122 µM, OCI-C5x cells, without rucaparib
[26] = at 0.00122 µM, OCI-P5x cells, with rucaparib 20 µM, 100% = cells with rucaparib alone
[27] = at 0.00122 µM, OCI-P5x cells, without rucaparib
[28] = at 0.00488 µM, OCI-C5x cells, with rucaparib 10 µM, 100% = cells with rucaparib alone
[29] = at 0.00488 µM, OCI-C5x cells, without rucaparib
[30] = at 0.00488 µM, OCI-P5x cells, with rucaparib 20 µM, 100% = cells with rucaparib alone
[31] = at 0.00488 µM, OCI-P5x cells, without rucaparib
[32] = at 0.0195 µM, OCI-C5x cells, with rucaparib 10 µM, 100% = cells with rucaparib alone
[33] = at 0.0195 µM, OCI-C5x cells, without rucaparib
[34] = at 0.0195 µM, OCI-P5x cells, with rucaparib 20 µM, 100% = cells with rucaparib alone
[35] = at 0.0195 µM, OCI-P5x cells, without rucaparib
[36] = at 0.0781 µM, OCI-C5x cells, with rucaparib 10 µM, 100% = cells with rucaparib alone
[37] = at 0.0781 µM, OCI-C5x cells, without rucaparib
[38] = at 0.0781 µM, OCI-P5x cells, with rucaparib 20 µM, 100% = cells with rucaparib alone
[39] = at 0.0781 µM, OCI-P5x cells, without rucaparib
[40] = at 0.313 µM, OCI-C5x cells, with rucaparib 10 µM, 100% = cells with rucaparib alone
[41] = at 0.313 µM, OCI-C5x cells, without rucaparib
[42] = at 0.313 µM, OCI-P5x cells, with rucaparib 20 µM, 100% = cells with rucaparib alone
[43] = at 0.313 µM, OCI-P5x cells, without rucaparib
[44] = at 1.25 µM, OCI-C5x cells, with rucaparib 10 µM, 100% = cells with rucaparib alone
[45] = at 1.25 µM, OCI-C5x cells, without rucaparib
[46] = at 1.25 µM, OCI-P5x cells, with rucaparib 20 µM, 100% = cells with rucaparib alone
[47] = at 1.25 µM, OCI-P5x cells, without rucaparib
[48] = at 5 µM, OCI-C5x cells, with rucaparib 10 µM, 100% = cells with rucaparib alone
[49] = at 5 µM, OCI-C5x cells, without rucaparib
[50] = at 5 µM, OCI-P5x cells, with rucaparib 20 µM, 100% = cells with rucaparib alone
[51] = at 5 µM, OCI-P5x cells, without rucaparib

Cc1ccc(C(N)=O)cc1Nc1nccc(-c2cn(C(C)C)c3cnccc23)n1
active: AC50 [1] 9340 nM | AC50 [2] 18700 nM | AC50 [3] 9350 nM | AC50 [4] 8330 nM | AC50 [5] 11800 nM | AC50 [6] 7420 nM | AC50 [7] 13200 nM | IC50 [8] 11800 nM

Nc1ncnc2ccccc12
inactive: outcome [1] | outcome [2] | outcome [3] | outcome [4] | outcome [5] | outcome [6] | outcome [9] | outcome [8]

Oc1cccc(-c2nc(N3CCOCC3)c3oc4ncccc4c3n2)c1
-0.00105: z-score [12, 19]
2190 and 1580: cell count [10, 17]
active: AC50 [1] 525 nM | AC50 [2] 1210 nM | AC50 [3] 215 nM | AC50 [4] 42.9 nM | AC50 [5] 332 nM | AC50 [6] 186 nM | AC50 [7] 3820 nM | AC50 [9] 5250 nM | z-score [12, 18] 2.46 | viability [13, 27] 98.5% | viability [13, 28] 75.7% | viability [13, 29] 93.3% | viability [13, 32] 79.3% | viability [13, 33] 72.3% | viability [13, 38] 97.5% | viability [13, 39] 96.9% | viability [13, 42] 73.1% | viability [13, 43] 95.8% | viability [13, 44] 78.6% | viability [13, 45] 86.7% | viability [13, 46] 45.8% | viability [13, 47] 65.7% | viability [13, 48] 60.3% | viability [13, 49] 69.5% | viability [13, 50] 40.3% | viability [13, 51] 48.6%
-4.03: SSMD [11]
inactive: fold change [10, 14] 1.06 and 0.903 | plate-normalised HSF1 focus index [11] 0.749 | viability [13, 20] 109% | viability [13, 21] 110% | viability [13, 22] 120% | viability [13, 23] 103% | viability [13, 24] 109% | viability [13, 25] 104% | viability [13, 26] 117% | viability [13, 30] 106% | viability [13, 31] 103% | viability [13, 34] 113% | viability [13, 35] 100% | viability [13, 36] 103% | viability [13, 37] 107% | viability [13, 40] 123% | viability [13, 41] 114%
0.551 and 1.05: fold change [10, 15]
2320 and 1430: cell count [10, 16]
7310: cell count [11]

C[C@@H]1CCN(C(=O)CC#N)C[C@@H]1N(C)c1ncnc2[nH]ccc12
3.28: SSMD [11]
7280: cell count [11]
inactive: outcome [1] | outcome [2] | outcome [3] | outcome [4] | outcome [5] | outcome [6] | outcome [7] | outcome [9] | plate-normalised HSF1 focus index [11] 1.17

CN(C)C(N)=NC(=N)N
inactive: outcome [1] | outcome [2] | outcome [3] | outcome [4] | outcome [5] | outcome [6] | outcome [7] | outcome [8]

COC(=O)Nc1ccc(-c2nc(N3CCOCC3)c3cnn(C4CCN(C(=O)OC)CC4)c3n2)cc1
0.692: fold change [10, 15]
2420: cell count [10, 16]
active: AC50 [1] 1860 nM | AC50 [2] 66.2 nM | AC50 [3] 187 nM | AC50 [4] 1320 nM | AC50 [5] 2630 nM | AC50 [6] 417 nM | z-score [12, 18] 4.37 | viability [13, 22] 94.1% | viability [13, 23] 90.5% | viability [13, 27] 93.1% | viability [13, 38] 97% | viability [13, 46] 83.4% | viability [13, 50] 70.5% | viability [13, 51] 99.3%
inactive: fold change [10, 14] 1.03 | plate-normalised HSF1 focus index [11] 1.06 | viability [13, 20] 108% | viability [13, 21] 105% | viability [13, 24] 127% | viability [13, 25] 108% | viability [13, 26] 104% | viability [13, 28] 109% | viability [13, 29] 108% | viability [13, 30] 101% | viability [13, 31] 102% | viability [13, 32] 118% | viability [13, 33] 117% | viability [13, 34] 106% | viability [13, 35] 104% | viability [13, 36] 115% | viability [13, 37] 112% | viability [13, 39] 101% | viability [13, 40] 100% | viability [13, 41] 114% | viability [13, 42] 101% | viability [13, 43] 106% | viability [13, 44] 119% | viability [13, 45] 116% | viability [13, 47] 103% | viability [13, 48] 126% | viability [13, 49] 120%
6960: cell count [11]
2340: cell count [10, 17]
1.11: SSMD [11]
0.522: z-score [12, 19]

N[C@@]1(C(=O)O)CS(=O)(=O)[C@H]2[C@H](C(=O)O)[C@H]21
inactive: outcome [1] | outcome [2] | outcome [3] | outcome [4] | outcome [5] | outcome [7] | outcome [9] | outcome [8]

CNC(=O)c1ccc(C)c(-n2c(C)cc(OCc3ccc(F)cc3F)c(Br)c2=O)c1
active: viability [13, 32] 97.8% | viability [13, 40] 90.4% | viability [13, 44] 91.7%
inactive: outcome [1] | outcome [2] | outcome [3] | outcome [4] | outcome [5] | outcome [8] | fold change [10, 14] 0.88 | plate-normalised HSF1 focus index [11] 1.22 | z-score [12, 18] -0.398 | viability [13, 20] 104% | viability [13, 21] 124% | viability [13, 22] 115% | viability [13, 23] 115% | viability [13, 24] 110% | viability [13, 25] 124% | viability [13, 26] 107% | viability [13, 27] 105% | viability [13, 28] 105% | viability [13, 29] 102% | viability [13, 30] 112% | viability [13, 31] 111% | viability [13, 33] 113% | viability [13, 34] 114% | viability [13, 35] 107% | viability [13, 36] 101% | viability [13, 37] 106% | viability [13, 38] 108% | viability [13, 39] 108% | viability [13, 41] 119% | viability [13, 42] 112% | viability [13, 43] 112% | viability [13, 45] 112% | viability [13, 46] 110% | viability [13, 47] 108% | viability [13, 48] 123% | viability [13, 49] 129% | viability [13, 50] 110% | viability [13, 51] 105%
7360: cell count [10, 16]
3.49: SSMD [11]
7630: cell count [11]
0.999: fold change [10, 15]
-1.25: z-score [12, 19]
8370: cell count [10, 17]
